From PubChem BioAssay AID463173 (ICCB-Longwood Screening Facility, Harvard Medical School, 2010)
About 4,300 (8.3%) of roughly 52,000 compounds were called active. Only a selection was taken, and actives are over-represented in it overall. Unmarked numbers belong to inactive results. Rule as the data show it: active = survival mostly below about 52% (no sharp cut-off); inactive = mostly above about 56%.

Tested on: DeltatarO mutant
Assay: S. aureus survival, RN4220 and DeltatarO strains – OD600, teichoic acid synthesis inhibitors, primary screen (AID 463173)
Conditions: S. aureus RN4220 wild type/DeltatarO growth, OD600, 18 h, hits give low values, screened at 18.75 µg/mL (by protocol)

SMILES | survival
COc1ccc(C(=O)COC(=O)CCCC(=O)Nc2cc(C(F)(F)F)ccc2Cl)cc1 | 53%
Cc1ccc(NC(=O)CSc2nc3n[nH]c(C)c3c(=N)n2-c2cccc(C)c2)cc1 | -5% (active)
O=C1CC(N2CCCC2)C(=O)N1c1ccccc1 (configuration not stated) | 96%
Cc1ccccc1OCC(=O)Nc1sc2c(c1C(=O)OC(C)C)CCCC2 | 77%
O=C(Nc1nc2c(F)cccc2s1)c1ccc(S(=O)(=O)N2CCOCC2)cc1 | 103%
Cc1ccc(OCC(=O)OCc2cc(=O)n3nc(C4CCCCC4)sc3n2)cc1 | 120%
COc1cc(OC)c(NC(=O)N2CCC(CN3CCCC3)CC2)cc1Cl | 84%
Cc1ccc(NC(=O)c2ccc(=O)n(CC(=O)Nc3ccccc3)n2)cc1 | 85%
Cc1ccc(C(=O)COC(=O)c2cccc(NC(=O)c3ccc(Cl)cc3Cl)c2)cc1 | 61%
CCOc1ccc(-n2c(=O)c3c(C)c(C)sc3n(CC(=O)N3CCC(C)CC3)c2=O)cc1 | 71%
Cc1ccc(-c2nc3ncccc3o2)cc1NC(=O)c1cccc(OCC(C)C)c1 | 42% (active)
CC(Sc1nccn1C)C(=O)Nc1ccccc1C#N (configuration not stated) | 85%
COc1ccc(OCC(=O)Nc2cc(-c3nc4ccccc4s3)ccc2C)cc1 | 45% (active)
COc1ccccc1CNC(=O)C1CCCN(S(=O)(=O)c2ccc3c(c2)CCCN3C(C)=O)C1 (configuration not stated) | 52% (active)
CCOc1ccc(C(=O)Nc2c(C(=O)c3ccc(OC)cc3)oc3ccccc23)cc1 | 79%
CC(=O)c1ccc(Oc2nc(C)nc3c2oc2ccccc23)cc1 | 92%
CCN(c1ccccc1)S(=O)(=O)c1ccc2[nH]cc(C(=O)NC3CCCCC3)c(=O)c2c1 | 82%
O=C(Nc1ccc(F)cc1F)c1cc2c(=O)n3ccccc3nc2s1 | 75%
O=C(NC12CC3CC(CC(C3)C1)C2)N1CCC(O)(c2ccc3c(c2)OCO3)CC1 | 81%
Cc1nn(-c2ccccc2)c(OC(=O)C(C)C)c1Sc1ccccc1 | 48%
COc1ccc(C(=O)Nc2ccc3oc(-c4ccc5ccccc5c4)nc3c2)cc1Br | 63%
Cc1ccc(NC(=O)Cn2nc3c(cc2=O)CCCC3)cc1Cl | 93%
Cc1ccc(-c2nc3c(C)cccn3c2Nc2ccccc2C)s1 | 0% (active)
O=C(CNCCCN1CCOCC1)Nc1ccc(OC(F)(F)F)cc1 | 99%
COc1ccc(/C=C/C(=O)Nc2sc(C)c(C)c2C(=O)O)cc1 | 60%

SMILES | survival
CCN(Cc1ccccc1)c1ncnc2c1cnn2-c1ccc(F)cc1 | 79%
Cc1cc2c(cc1S(=O)(=O)N(CCO)Cc1ccccc1)OCC(=O)N2 | 46% (active)
COc1ccc(Cl)cc1NC(=O)CN(C)S(=O)(=O)c1ccc2c(c1)CCCN2C(C)=O | 78%
COc1ccccc1Cn1c(CNS(=O)(=O)c2ccc(CC(C)C)cc2)nc2cccnc21 | 95%
Cc1oc2c(c1C(=O)Nc1ccc(OC(F)(F)F)cc1)C1=NCCN1C=N2 | 80%
Cc1noc(/C=C/c2ccccc2F)c1S(=O)(=O)N1CCC(C(=O)NCc2ccco2)CC1 | 107%
CCCS(=O)(=O)N1CCN(Cc2ccc(OC)c(OCC)c2)CC1 | 97%
O=C(Nc1nnc(S(=O)(=O)N2CCCc3ccccc32)s1)c1cccc(Cl)c1 | 3% (active)
CCCN(CCC)S(=O)(=O)c1ccc(C(=O)Nc2cccc(-c3nc4ccccc4[nH]3)c2)cc1 | 99%
COc1ccc2c(c1)N(C)/C(=C1/SC(=Nc3ccc(C)cc3)N(C)C1=O)S2 | 102%
CCCN(C(=O)c1cc2c(=O)oc3ccc(C)cc3c2s1)c1ccc(OCC)cc1 | 48%
CCN(CC)S(=O)(=O)c1ccc2c(c1)N(CC(=O)NCCc1ccccc1)C(=O)CO2 | 76%
COc1ccc(S(=O)(=O)c2cn(CC(=O)Nc3cc(C)ccc3C)c3ccccc3c2=O)cc1 | 86%
CCOc1ccc(NC(=O)c2ncn(-c3ccccc3)n2)cc1 | 83%
Clc1ncnc2sc3c(c12)CCCC3 | 86%
CC(C)n1c(=O)c2oc3ccccc3c2n(Cc2ccccc2F)c1=O | 50%
O=c1c2sc3ccccc3c2n(Cc2cccc(C(F)(F)F)c2)c(=O)n1Cc1ccccc1 | 67%
CCCCN1CC(c2nc3ccccc3n2CCCCOc2ccc(C)c(C)c2)CC1=O (configuration not stated) | 20% (active)
CCn1cc(C(=O)NCC(C)C)c(=O)c2cc(F)c(N3CCN(C(=O)c4ccco4)CC3)cc21 | 76%
COc1cccc(CNC(=O)c2cc(-c3cccc(OC)c3)n[nH]2)c1 | 71%
CC(=O)c1cccc(NC(=O)CCn2nc(C)c(S(=O)(=O)N3CCCCC3)c2C)c1 | 134%
Cc1ccc(NS(=O)(=O)c2ccc3c(c2)NC(=O)CCS3)cc1C | 79%
CCc1ccc(C2c3c(-c4cc(C)ccc4O)n[nH]c3C(=O)N2CCO)cc1 (configuration not stated) | 61%
Cc1ccc(-n2c3c(cc(-c4nc(-c5ccc(Cl)cc5)cs4)c2=O)C(=O)CC(C)(C)C3)cc1 | 79%
COc1cccc(CNC(=O)CSC2=Nc3ccccc3C3=NC(C)C(=O)N23)c1OC (configuration not stated) | 124%

SMILES | survival
Cc1cn2c(=O)cc(COC(=O)c3ccc(NC(=O)c4ccccc4C)cc3)nc2s1 | 101%
CC(=O)OC1=CN(Cc2ccccc2)S(=O)(=O)c2ccccc21 | 71%
CCOc1cc2c(cc1OCC)C(CC(=O)O)N(C(=O)Nc1ccc(Br)c(C)c1)CC2 (configuration not stated) | 81%
Cc1cc(-c2ccc(C)c(S(=O)(=O)NCCc3ccc(S(N)(=O)=O)cc3)c2)on1 | 92%
CC(C(=O)NC1CC1)N1CCC(N2CCCCC2)CC1 (configuration not stated) | 98%
COc1ccccc1CNC(=O)CSc1ncc2c(n1)-c1ccccc1N(Cc1ccc(C)cc1)S2(=O)=O | 64%
CCOC(=O)c1cc2c(=O)n3ccccc3nc2n(CCOC)c1=NC(=O)c1c(-c2ccccc2Cl)noc1C | 180%
COc1cccc(CNC(=O)CN2C(=O)N(c3cccc(Cl)c3)S(=O)(=O)c3ccccc32)c1OC | 72%
COc1ccccc1NC(=O)c1ccccc1C(=O)O | 82%
Cc1ccccc1OCC(=O)N1CCC(c2nc3ccccc3s2)CC1 | 51%
COc1cccc(CNC(=O)CN2C(=O)N(c3ccc(C)cc3C)S(=O)(=O)c3ccccc32)c1OC | 65%
Clc1ccc(CNc2nc3ccccc3c3nc(-c4cccnc4)nn23)cc1 | 80%
Cc1ccc(Cl)cc1-n1c(SCC(=O)NCc2ccccc2)nc2n[nH]c(C)c2c1=N | 81%
CC(C)Cn1cc(NC(=O)NCc2ccccc2)c2ccccc2c1=O | 74%
COc1cccc(CNCCSc2nnnn2C)c1OCc1ccccc1 | 79%
COc1cccc2cc(-c3nc(-c4ccc(C)cc4)c(C)s3)c(=O)oc12 | 46% (active)
O=C(COCc1cc(-c2cccs2)on1)Nc1cccc(O)c1 | 0% (active)
Cn1c(=O)c2c(nc(NCc3ccccc3)n2Cc2ccc(Cl)c(Cl)c2)n(C)c1=O | 42%
O=C(c1cccs1)N1CCC(Cc2ccccc2)CC1 | 86%
Cc1ccc(CNC(=O)C2CCN(c3nc4ccc(C)cc4[nH]3)CC2)cc1 | 126%
O=C(CCn1c(=O)c2sccc2n(Cc2ccccc2F)c1=O)NCc1ccc2c(c1)OCO2 | 84% (active)
CCOc1ccc(CNC(=O)CCCn2c(=O)c3cccn3c3cccnc32)cc1 | 120%
CCOc1ccc(-c2c(C)nn3c(C)c(C(=O)Nc4ccccc4C(=O)OC)cnc23)cc1OCC | -4% (active)
CCOC(=O)c1cc2c(=O)n3ccccc3nc2n(Cc2ccco2)c1=NC(=O)c1ccc(C(C)(C)C)cc1 | 36% (active)
O=C(NC1CCCCC1)c1ccc(CSc2nc3cccnc3n2Cc2ccccc2F)cc1 | 93%

SMILES | survival
O=C(NCc1ccco1)C(c1ccccc1)N(C(=O)Cn1nnc2ccccc21)C1CCCC1 (configuration not stated) | 105%
COc1ccc2c(CNCCc3cccs3)c(C(=O)O)n(Cc3ccccc3C)c2c1 | 94%
COc1ccc(CCC(=O)N2CCc3c([nH]c4ccccc34)C2c2ccc(F)cc2)cc1 (configuration not stated) | 83%
O=C(CN1C(=O)COc2ccc(S(=O)(=O)N3CCCCC3)cc21)NCCc1ccc(Cl)cc1 | 73%
O=C(O)c1ccccc1C(=O)Nc1cccnc1 | 89%
CCn1ccc2c(OCC(=O)NCc3ccccc3)cccc2c1=O | 102%
COc1ccc(OC)c(C2c3c(-c4ccc(Br)cc4)n[nH]c3C(=O)N2c2ccc(Cl)cc2)c1 (configuration not stated) | 89%
CCCN1C(C(=O)c2ccccc2)=C(OC(=O)COc2ccc(C)cc2)c2ccccc2S1(=O)=O | 19% (active)
COc1cc(NC(=O)CSc2nc3nc(C)c(Cc4ccccc4)c(C)n3n2)cc(OC)c1OC | 80%
Cc1noc(/C=C/c2ccco2)c1S(=O)(=O)N1CCC(C(=O)Nc2ccc(F)c(Cl)c2)CC1 | 100%
CC(C)NC(=O)CSc1nc2ccccc2[nH]1 | 60%
Cc1cc2c(cc1NS(=O)(=O)c1ccc(NC(=O)CC(C)C)cc1)n(C)c(=O)c(=O)n2C | 86%
COc1cccc(C(=O)Nc2ccc3nc(SCCOc4ccccc4)sc3c2)c1 | 75%
COc1ccc(C)cc1NC(=O)COc1cc(=O)n(C)c2ccccc12 | 90%
CCOC(=O)C1CCN(C(=O)Cn2nc(CC)n3c(cc4sccc43)c2=O)CC1 | 134%
COc1ccc(C(=O)Nc2nc3c(s2)Cc2c(Br)ccc(OC)c2-3)cc1OC | 36% (active)
O=c1[nH]c2ccc(S(=O)(=O)NC3CCCCC3)cc2[nH]1 | 62% (active)
O=C(Cn1ncc2c(=O)oc3ccccc3c21)NCc1ccc(Cl)cc1 | 86%
Cc1ccc(C)c(NC(=O)CSc2nc3c([nH]c4ccccc43)c(=O)n2-c2ccc(F)cc2)c1 | 32% (active)
COc1cc(OC)c(NS(=O)(=O)c2c(C(=O)N3CCC(C)CC3)c(C)n(C)c2C)cc1Cl | 17% (active)
O=C(NCc1ccc(Cl)cc1)c1cc2ccc3cccnc3c2[nH]1 | 58%
CCC(Sc1nc2nccnc2c(=O)n1Cc1ccc(C)cc1)C(=O)NC1CCCCC1 (configuration not stated) | 39% (active)
